# Among all 310,000 compounds or so, about 14,000 (4.5%) showed an effect of 50% or more. The effect is printed as a negative number. The list comes from a sample in which strong results are over-represented; it also holds similar structures and randomly drawn compounds.
# Molecular target: human ether-à-go-go-related gene (hERG) potassium channel (human, UniProt Q12809)
# Test: primary screen, population patch clamp on CHO cells stably expressing hERG; higher = less effect of the substance
# 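Also: peak tail current of the secondary pulse compared with the same well before compound.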
# Sequence of human ether-à-go-go-related gene (hERG) potassium channel (Q12809 whole entry, looked up): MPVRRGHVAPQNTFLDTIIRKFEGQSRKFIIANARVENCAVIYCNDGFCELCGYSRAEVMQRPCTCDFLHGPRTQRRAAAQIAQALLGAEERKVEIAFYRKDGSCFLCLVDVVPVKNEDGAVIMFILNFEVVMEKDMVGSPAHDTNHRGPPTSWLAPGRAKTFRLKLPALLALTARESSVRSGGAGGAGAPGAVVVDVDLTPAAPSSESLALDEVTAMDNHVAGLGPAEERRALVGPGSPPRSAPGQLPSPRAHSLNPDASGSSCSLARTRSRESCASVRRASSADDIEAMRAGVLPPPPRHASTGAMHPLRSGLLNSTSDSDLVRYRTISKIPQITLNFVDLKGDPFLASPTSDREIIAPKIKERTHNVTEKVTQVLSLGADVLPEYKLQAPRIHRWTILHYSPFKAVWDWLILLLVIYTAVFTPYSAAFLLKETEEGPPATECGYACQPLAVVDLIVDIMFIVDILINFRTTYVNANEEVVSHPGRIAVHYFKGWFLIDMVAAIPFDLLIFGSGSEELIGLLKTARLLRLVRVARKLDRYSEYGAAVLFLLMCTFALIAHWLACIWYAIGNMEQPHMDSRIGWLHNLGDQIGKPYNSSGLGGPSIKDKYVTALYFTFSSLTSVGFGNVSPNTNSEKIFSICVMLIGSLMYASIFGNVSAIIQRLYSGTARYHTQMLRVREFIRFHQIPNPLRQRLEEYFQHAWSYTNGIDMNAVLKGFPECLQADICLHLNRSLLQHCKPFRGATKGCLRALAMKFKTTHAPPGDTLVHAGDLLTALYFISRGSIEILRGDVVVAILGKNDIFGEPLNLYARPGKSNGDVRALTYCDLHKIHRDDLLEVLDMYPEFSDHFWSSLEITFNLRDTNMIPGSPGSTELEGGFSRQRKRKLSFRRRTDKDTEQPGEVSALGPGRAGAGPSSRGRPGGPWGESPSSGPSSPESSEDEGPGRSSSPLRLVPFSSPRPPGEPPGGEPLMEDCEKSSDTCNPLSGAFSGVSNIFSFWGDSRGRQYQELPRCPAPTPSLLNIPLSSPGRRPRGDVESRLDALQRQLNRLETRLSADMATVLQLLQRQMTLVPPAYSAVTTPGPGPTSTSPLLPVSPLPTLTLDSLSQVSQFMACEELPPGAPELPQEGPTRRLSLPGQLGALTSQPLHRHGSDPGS
row,SMILES,"hERG current change (%, negative = inhibition) at 10uM"
1,O=S(=O)(CCN1CCOCC1)c1ccc(OC(F)(F)F)cc1,2.9%
2,CN1CCN(Cc2nc(N)nc(Nc3ccc4c(c3)OCCO4)n2)CC1,-26.1%
3,N#Cc1nc(-c2ccccc2F)oc1N1CCN(C(=O)c2ccco2)CC1,-18.2%
4,Cc1ccc(N2C(=O)C(CN3CCCC3)C2c2ccccc2)cc1 (centres unmarked),-78.5%
5,CCc1cccc2c(C(=O)CN3C(=O)NC4(CCc5ccccc54)C3=O)c[nH]c12 (centres unmarked),10.4%
6,COCCN1Cc2cccc(C(=O)NCc3cccnc3)c2C1=O,3.96%
7,COc1ccc(Cl)cc1C(=O)Nn1c(-c2cccs2)nc2ccccc2c1=O,-5.47%
8,O=C(Cc1ccc(Cl)cc1)Nc1ccc(C(=O)N2CCCCC2)cc1,14.5%
9,CC(CCN1CCOCC1)c1ccccc1 (centres unmarked),21.9%
10,COc1cc(NC(=O)CSc2nc(=O)n(CCN3CCOCC3)c3c2CCC3)cc(OC)c1,-41.9%
11,Cc1ccc(-c2c(C)n([O-])c3c([n+]2=O)CCCCC3)o1,-1.3%
12,O=C(Nc1cccnc1)c1cccnc1Cl,4.09%
13,COc1ccc(CN2CCC(CNC(=O)NC3CCCCC3)CC2)cc1,-67.7%
14,COc1ccc(CNC(=O)COC(=O)c2[nH]c(C)c(C(C)=O)c2C)cc1OC,1.28%
15,O=C(COC(=O)c1cc([N+](=O)[O-])ccc1N1CCOCC1)Nc1cccc(F)c1,-28.5%
16,COc1ccccc1NCCC(=O)OCC(=O)NC1CCCC(C)C1C (centres unmarked),9.37%
17,Cc1nc2ccc([N+](=O)[O-])cc2c(=O)n1Cc1ccc(Cl)cc1,-4.6%
18,COc1ccc(CCNC(=O)CSc2nnc(-c3ccccc3)c3ccccc23)cc1OC,-20%
19,COC(=O)C[C@H]1c2cc(F)ccc2S(=O)(=O)N1c1ccccc1,8.82%
20,COc1ccc(C)cc1S(=O)(=O)N1CCN(S(=O)(=O)c2cc(C)ccc2OC)CC1,-1.43%
21,CCOC(=O)c1c(-c2ccc(-c3ccccc3)cc2)csc1NC(=O)CCN1CCOCC1,13.8%
22,Cc1cccc(NS(=O)(=O)c2cccc(C(=O)NCC(C)(C)N3CCOCC3)c2)c1,4.99%
23,CN(C)CC1CCCCC1OC(=O)c1ccc(S(=O)(=O)N(C)c2ccccc2)cc1 (centres unmarked),17.8%

row,SMILES,"hERG current change (%, negative = inhibition) at 10uM"
1,CCOc1ccccc1C(=O)NC1CC2CCCC(C1)N2Cc1ccccc1 (centres unmarked),-54.5%
2,Cc1ccc(S(=O)(=O)Cc2ccc(C(=O)N3CCN(c4cccc(C)c4C)CC3)o2)cc1,-7.95%
3,CC1CC(=O)Nc2ccccc2N1S(=O)(=O)c1cccc(F)c1 (centres unmarked),9.89%
4,Cc1ccnn1-c1ccc(C(=O)N2CCCN(S(=O)(=O)c3ccc(F)cc3)CC2)cc1,-69.7%
5,CCN(CC)CCCN=C1N[C@@H](c2ccccc2)C(C(=O)OC)=C(C)N1CC,14.6%
6,Cc1ccc(N=C(NO)c2nonc2N)cc1,10.1%
7,COc1ccccc1NC(=S)NNC(=O)c1ccccc1,-1.04%
8,COc1cc(NC(=O)c2ccc(-c3ccc(Br)cc3)o2)ccc1NC(=O)C(C)C,-26.1%
9,CCCCC(=O)NC1(C(F)(F)F)C(=O)Nc2c1c(=O)n(C)c(=O)n2C (centres unmarked),-4.15%
10,Cc1ccccc1NC(=S)N(CCN(C)C)C(C)c1ccccn1 (centres unmarked),-8.78%
11,CC1CCC(C(C)C)C(OC(=O)C2=C3c4ccccc4S(=O)(=O)N3CC2)C1 (centres unmarked),12.3%
12,Cc1ccc2c(c1)[nH]c1c(N3CCN(Cc4ccccc4)CC3)ncnc12,-24.5%
13,CC(C(=O)Nc1cccc(S(=O)(=O)N2CCOCC2)c1)N1CCN(C/C=C/c2ccccc2)CC1 (centres unmarked),-75%
14,Cn1c(Nc2ccccc2)nc2ccccc21,1.74%
15,CCCCn1c(N)c(N(C)C(=O)c2ccc(-n3cccn3)cc2)c(=O)[nH]c1=O,0.138%
16,O=C(CN1C2CCCC1CC(NC(=O)c1ccccc1)C2)NC1CC1 (centres unmarked),26.9%
17,CC1CN(C(=O)c2ccc(-c3cccc(C(F)(F)F)c3)o2)CC(C)O1 (centres unmarked),-43.7%
18,Cc1ccccc1NC(=O)CSc1nc2ccccc2c2nc(CCn3cncc3C)nn12,-55.6%
19,CCOC(=O)C1(Cc2cccc(OC)c2)CCN(Cc2cnc(N)nc2)CC1,-28.2%
20,Cc1[nH]n(-c2ccccc2)c(=O)c1N=Nc1ccccc1C(=O)O,1.85%
21,CN(C)CCn1c2c(c(SCC(=O)Nc3nccs3)nc1=O)CCCC2,-30%
22,CCN(CC)C(=O)Cn1c(=O)n(CCC(=O)Nc2ccc(F)cc2)c(=O)c2sccc21,14.9%
23,COC(=O)C1=C(C)N(c2cccc(C(C)=O)c2)C(=O)C1,7.45%

row,SMILES,"hERG current change (%, negative = inhibition) at 10uM"
1,O=C(c1cc(=O)c2cc(Cl)ccc2o1)N1CCN(Cc2ccccc2)CC1,-70.8%
2,Cc1nn(C)c(C(=O)N/N=C/c2ccncc2)c1Cl,7.35%
3,CCN(CC#CCC1(O)c2ccccc2-c2ccccc21)C(C)C,-9.99%
4,CCOC(=O)CSc1nnc(CNC(=O)c2ccc(OC)cc2OC)n1-c1ccc(OC)cc1,-50.1%
5,O=C(Nc1nc(-c2ccc(F)cc2)cs1)C1CCN(C(=O)c2ccc(F)cc2)CC1,-54.7%
6,Cc1cc(C)n(-c2nc3c(c(=O)[nH]c(=O)n3C)n2CC(O)COc2ccc(Cl)cc2Cl)n1 (centres unmarked),-3.56%
7,O=C(O)c1ccc(NS(=O)(=O)c2ccc(Cl)c(Cl)c2)cc1O,-1.71%
8,CNC(=O)C(=O)NCCN1CCN(C(=O)c2ccc([N+](=O)[O-])cc2)CC1,-39.6%
9,C/C(=C\c1ccccc1)CN1CCN(C)CC1,16.2%
10,CCN(CC)CCn1c(NS(=O)(=O)c2ccc(C)cc2)nc2ccccc21,-51%
11,CN(C)CCCN(C(=O)c1ccco1)c1nc(-c2ccc(Cl)cc2)cs1.Cl,-72.5%
12,O=C(Nc1ccccc1)NC1CCN(Cc2ccccc2)CC1,-39.4%
13,CC(OC(=O)Cc1n[nH]c(=O)c2ccccc12)C(=O)Nc1ccc(F)cc1Cl (centres unmarked),2.32%
14,C=CCN(CC(O)c1cccc([N+](=O)[O-])c1)C(C)CCc1ccccc1.Cl (centres unmarked),-36.4%
15,Cc1nc(-c2cccc(S(=O)(=O)N3CCOCC3)c2)cs1,-2.11%
16,Cc1ccc2cc(CN(CCN3CCCC3)C(=O)Nc3ccccc3)c(=O)[nH]c2c1C,-57.8%
17,Cc1nc2cc(F)ccc2n1C1CCN(Cc2nnnn2CCc2ccccc2)CC1.Cl,-65.7%
18,Fc1ccc(NCc2nnc(SCc3nnc(-c4ccccc4)o3)n2Cc2ccccc2)cc1,-46%
19,O=C(Nc1ccc(Cl)cc1)N1CCCN(Cc2ccccc2F)C1,-26.3%
20,Cc1cccc(-c2nc3c(c(SCC(=O)N4CCOCC4)n2)Cc2c(CO)cnc(C)c2O3)c1,5.78%
21,Clc1cccc(CN2CCCCCC2)c1,12.3%
22,COc1cccc(CN(C)C(=O)c2ccccc2Sc2ccccc2C#N)c1,-13.4%
23,COc1ccc(CCn2c(C)nc3c(c(=O)c4ccccc4n3C)c2=O)cc1,-61.4%

row,SMILES,"hERG current change (%, negative = inhibition) at 10uM"
1,CCOC(=O)c1c(Nc2ccccc2N)cc(C)nc1C,-13.9%
2,CN1CCN(c2ccc(Cl)cc2NC(=O)/C=C/c2ccc(F)cc2)CC1,-75.6%
3,Cc1c(CN2CCC(CO)(Cc3cccc(C(F)(F)F)c3)CC2)c2ccccc2n1C,-47.2%
4,O=NN(CCc1ccncc1)c1ccc(OCc2ccccc2)cc1,-65.2%
5,CCN(CCCNC(=O)c1c(C)cc(=O)oc1C)c1cccc(C)c1,-65.3%
6,CCOC(=O)C1(CCc2ccccc2)CCN(C(=O)c2cc(C)nc(C)n2)CC1,-11%
7,Nc1[nH]n2c(=O)c3c(nc2c1N=Nc1ccc(Cl)cc1)CCCC3,-8.56%
8,COc1ccc(OCCn2cncn2)cc1,12.6%
9,COc1ccc(OC)c(NC(=O)NCCc2cccc(Cl)c2)c1,10.1%
10,O=C(CSc1nnc(NC(=O)c2cccc(Cl)c2)s1)NCC1CCCO1 (centres unmarked),20%
11,COc1ccc(CCn2c(C(C)C)nc3oc4ccccc4c(=O)c3c2=O)cc1,-75.3%
12,O=C(CN1CCN(c2ccc(F)cc2)CC1)Nc1ccccc1Br,12.5%
13,Nc1c([N+](=O)[O-])c(=O)oc2ccccc12,19.1%
14,Cc1noc(/C=C/c2ccco2)c1S(=O)(=O)N1CCC(C(=O)N(C)Cc2ccccc2)CC1,-4.68%
15,O=C1NC(=O)/C(=C\c2ccc(OCc3cnc(Cl)s3)cc2)S1,19.9%
16,CC(=O)N1c2ccc(S(=O)(=O)NC(CC(=O)O)c3ccc(Br)cc3)cc2CC1C (centres unmarked),22.3%
17,Cc1ccc(CN(C)C(=O)C2CCC(=O)N(C3CCCCCC3)C2)cc1 (centres unmarked),7.71%
18,CCN(CC)CCCNc1cc(C(F)(F)F)c(C#N)c2nc3ccccc3n12,-18.4%
19,OC[C@H]1O[C@@H](n2cnc3c(NC4CCCC4)ncnc32)[C@H](O)[C@@H]1O,10.4%
20,CC1CCN(S(=O)(=O)c2ccc3c(c2)N(CC(=O)NCCCOC(C)C)C(=O)CO3)CC1,12.8%

# Reference: article PMC4336329 (PLoS ONE, 2015)
